# High-throughput results deposited in PubChem BioAssay by several laboratories.
# Rv3671c inh = Rv3671c (M. tuberculosis) protease inhibition; P9WHR9; inhibition, % at 5.96 µM; 320,000 compounds, 0.048% hits; AID 2606; in the data active = inhibition above about 38%;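 also: extracellular domain of Rv3671c used as enzyme; 0% = enzyme with DMSO and 100% = no enzyme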
# FBA Mtb inh = inhibits M. tuberculosis FBA enzyme. P9WQA3. purified M. tuberculosis FBA, fluorescence read-out. 360,000 compounds, 2.3% hits. inhibition, % at 1 µM; in the data active = inhibition above about 27%;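 also: 0% = vehicle and 100% = reference inhibitor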
# Mtb betalactam = beta-lactam sensitization of Mtb H37Rv. M. tuberculosis H37Rv growth with meropenem, percent inhibition. inhibition, % at 25 µM. 330,000 compounds, 0.27% hits. AID 434955;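 also: growth measured after seven days incubation then overnight dye step; 0% = bacteria only wells and 100% = bacteria with antibiotic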
# Mtb UGM inh = inhibitors of M. tuberculosis UDP-galactopyranose mutase | 320,000 compounds, 0.06% hits | P9WIQ1 | AID 504406 | inhibition, % at 10 µM | purified UGM, fluorescence polarization probe displacement; in the data active = inhibition above about 10%, passing the limit was not always enough
# Target sequence (P9WIQ1 whole entry, looked up): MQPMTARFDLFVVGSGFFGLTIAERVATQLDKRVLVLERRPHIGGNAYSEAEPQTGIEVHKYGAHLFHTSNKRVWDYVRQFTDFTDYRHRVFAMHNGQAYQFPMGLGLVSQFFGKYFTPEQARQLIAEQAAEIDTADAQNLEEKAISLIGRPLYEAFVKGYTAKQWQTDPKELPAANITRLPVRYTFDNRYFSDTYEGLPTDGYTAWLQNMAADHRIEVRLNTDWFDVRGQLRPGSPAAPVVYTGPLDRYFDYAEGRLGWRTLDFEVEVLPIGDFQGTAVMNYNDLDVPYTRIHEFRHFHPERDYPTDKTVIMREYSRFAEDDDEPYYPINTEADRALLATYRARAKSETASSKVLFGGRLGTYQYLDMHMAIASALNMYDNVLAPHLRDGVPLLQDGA
# GDH-TPI counter-1 = counter-screen for M. tuberculosis FBA inhibitors: GDH-TPI coupled enzymes. inhibition, % at 4.8 µM. 360,000 compounds, 1.2% hits. GDH-TPI coupled enzyme counterscreen, NADH absorbance; in the data active = inhibition above about 30%;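 also: 0% = DMSO wells and 100% = wells lacking the enzyme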
# Mtb FBA inh conf = Mtb FBA inhibition, confirmed | shares compounds with FBA Mtb inh | purified M. tuberculosis FBA, fluorescence read-out | inhibition, % at 1 µM | 5,600 compounds, 78% hits; in the data active = inhibition above about 27%;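 also: 0% = vehicle wells and 100% = reference inhibitor wells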
# GDH-TPI counter-2 = counter-screen for M. tuberculosis FBA inhibitors: GDH-TPI coupled enzyme inhibition; GDH-TPI coupled enzyme counterscreen, fluorescence; 5,600 compounds, 81% hits; inhibition, % at 1 µM; shares compounds with FBA Mtb inh; in the data active = inhibition above about 10%
# GDH-TPI dose = GDH-TPI dose response counter-screen for Mtb FBA. shares compounds with FBA Mtb inh. GDH-TPI coupled enzyme assay, fluorescence, artifact counterscreen. IC50, µM. 170 compounds, 79% hits. AID 652145
# An asterisk follows results filed as active; / = no result given; + = active, no number. Sampled rows, rich in hits. Any-hit rate of the full collection: about 3.5%. Unless noted, no rule for the calls is given here.
SMILES,Rv3671c inh,FBA Mtb inh,Mtb betalactam,Mtb UGM inh,GDH-TPI counter-1,Mtb FBA inh conf,GDH-TPI counter-2,others
COc1ccc(C(=O)Oc2ccc3ccc(=O)oc3c2)cc1OC,6,41*,25,2,7,147*,107*,
N#Cc1c(C(F)(F)F)cc(-c2ccco2)nc1SCc1ccccn1,-10,19,3,-3,13,/,/,
Cn1c(-c2cccs2)nc2ccccc21,8,59*,-5,-1,-4,11,-4,GDH-TPI dose=2.6*
CC1=CN2CC(O)CN=C2C=C1 (stereo not given),-1,38*,-12,-3,5,128*,97*,
Cn1c(-c2ccc(N)cc2)nc2ccccc21,9,88*,-7,0,-4,+,+,
CC(SCc1nc2sc3c(c2c(=O)[nH]1)CCCC3)C(=O)Nc1ccccn1 (stereo not given),-3,37*,0,0,6,127*,92*,
CC1=CC(=O)C(C(C)C)=CC1=NC(=O)c1ccc(C)cc1,5,2,1,-2,-3,/,/,
Nc1cc(-c2nc3ncccc3o2)ccc1Cl,-2,38*,-10,2,23,87*,71*,
COC(=O)/C(C#N)=C/c1c(N2CCN(c3ccc(OC)cc3)CC2)nc2c(C)cccn2c1=O,13,-4,16,2,7,/,/,
CCOC(=O)c1sc(C)c2c1NC1(CCCCC1)NC2=O,9,32*,/,3,3,110*,104*,
CCCCn1c(N)c(N(Cc2ccccc2OC)C(=O)c2ccc([N+](=O)[O-])s2)c(=O)[nH]c1=O,2,1,-2,-1,8,/,/,
Cc1ccccc1-n1c(SC(C)C(=O)NCC2CCCO2)nnc1-c1ccncc1 (stereo not given),/,4,/,/,3,/,/,
CC1(C)C(=O)Nc2ccccc2N1C(=O)COC(=O)c1ccc(NC(N)=O)cc1,/,0,/,/,6,/,/,
CCOC(=O)CCc1c(C)c2ccc(OC3CCCCC3=O)cc2oc1=O (stereo not given),-8,109*,-6,1,5,151*,132*,
C=CCn1c(SCC(=O)NC2CCS(=O)(=O)C2)nnc1-c1cc2c(s1)CCC(CC)C2 (stereo not given),-12,3,-6,3,1,/,/,
Cc1cccc(C2NC(=O)c3ccccc3N2)c1 (stereo not given),/,26,/,/,6,/,/,
CCOC(=O)c1cnn2c(N)c(C#N)nnc12,2,0,-1,-1,19,/,/,
Fc1ccccc1CNc1nc(-c2cccnc2)nc2ccccc12,-14,-3,81,-1,13,/,/,
COc1ccc2nc3oc(C(=O)N4CC(C)CC(C)C4)cc3cc2c1 (stereo not given),-3,56*,29,-3,17,-1,-4,
Cc1cc(NC(=O)CCCS(=O)(=O)c2nc(-c3cccs3)cc(C(F)(F)F)n2)no1,-6,52*,90,-1,39*,68*,52*,
Nc1ccccc1-c1nc2ccccc2s1,2,51*,10,2,6,197*,147*,
Cc1csc2ncc(C(=O)NCc3ccccn3)c(=O)n12,-3,65*,1,0,36*,175*,147*,
N#Cc1c(N)n(CCNC(=O)c2ccccc2)c2nc3ccccc3nc12,-3,98*,3,-3,0,+,+,
O=C1C=CC(=NN=C(c2ccccc2)c2ccccc2)C=C1,/,32*,/,/,/,81*,67*,
Cc1ccc(C(=S)N2CCN(Cc3ccccc3)CC2)s1,5,-4,1,-1,-1,/,/,
Cc1ccc(CS(=O)(=O)c2cn(CC(=O)N3CCOCC3)c3ccccc23)cc1,13,1,-9,-1,-5,/,/,
Nc1c(C(=O)Nc2ccccc2)sc2nc(N3CCOCC3)c3c(c12)CCCC3,/,51*,/,/,22,158*,160*,
COc1ccc2oc(C(=O)NC3(C)CCS(=O)(=O)C3)c(C)c2c1 (stereo not given),-3,39*,-10,2,12,+,+,
CC1(C(=O)NS(=O)(=O)c2ccccc2)CCN1C(=O)COc1ccc(Cl)cc1 (stereo not given),/,2,/,/,11,/,/,
